Measurements published in PubChem BioAssay (EPA / NIEHS).
Calls of active or inactive are those of the source. How the source made its calls: active means hit-call score of the fitted dose curve at least 0.9, where 1 is the maximum; inactive means score below 0.9.

read-out: ATP-citrate lyase (ACLY), ACLY (gene 47); experiment: LTEA_HepaRG_ACLY: Life Technologies and Expression Analysis (LTEA) Assay for ATP-citrate lyase (ACLY) using HepaRG (AID 2283466); details: mRNA level, 48 h; actives raise or lower the signal
Method: LTEA_HepaRG is a cell based, multiplexed-readout assay that uses HepaRG, a human liver cell line, with measurements taken at 48 hours after chemical dosing on a 96-well plate.LTEA_HepaRG_ACLY is one of 102 assay component(s) measured in the LTEA HepaRG cell culture assay. It is a marker of Steatosis.Data from the assay component LTEA_HepaRG_ACLY was analyzed into 1 endpoint. This assay endpoint, LTEA_HepaRG_ACLY, was analyzed with bidirectional fitting relative to DMSO as the negative control and baseline of activity. Using a type of inducible reporter, measures of mRNA induction for gain or loss-of-signal activity can be used to understand regulation of transcription factor activity. To generalize the intended target to other relatable targets, this assay endpoint is annotated to the lyase intended target family, where the subfamily is steatosis.
A total of 1060 chemcials from the ToxCast library were tested in eight-point concentration-response experiments. Cell culture and cytotoxicity assays were conducted at Thermo Fisher Scientific's Custom Services facility (Madison, WI). A single lot of human HepaRG cells (Thermo Fisher Scientific, Frederick, MD) was used for the cell culture experiments. 96-well format collagen type I coated plates of human HepaRG cells were prepared using established methods. Briefly, cryopreserved HepaRG cells were thawed, plated at a density of approximately 100,000 cells/well in HepaRG Thaw, Plate, and General Purpose media (HPRG770, Thermo Fisher Scientific), and incubated for 48 hours. 0.5% DMSO was selected as vehicle control to balance the requisite need of DMSO in HepaRG cultures to maintain differentiation (for example, baseline metabolism, proportions of hepatocytes vs. cholangiocytes), while enabling further hepatic receptor pathway activation (for example, PXR and CAR) in response to chemical exposure. 48 hours after plating, the culture medium was replaced with HepaRG Serum-Free Incudtion Media. Cells were exposed to each test chemical in duplicate and maintained in CO2 incubators for another 48 hours. Chemical plates were thawed to room temperature and 200x concentrations of treatment groups were prepared. 8-point conentration-reponse curves were made with the highest exposure at 100 uM, followed by half-log dilutions, all in 0.5% DMSO. Each test plate contained variouse controls, induction positive controls (1mM phenobarbital), cytotoxicity positive controls ([…] aflatoxin B1), vehicle controls (0.5% DMSO), and total lysis controls (0.5% DMSO). Cell morphology images were taken using an Essen IncuCyte FLR automated microscope, with six 96-well plates imaged in about 24 minutes. Images were captured and exported and JPEG files. Spent culture media was transfered to black-well plates for the LDH assay, and remaining media was sorted at -80 C for later use. Cells were treated with RLT buffer and frozen until shipped for gene expression analysis. Total RNA was isolated from the cell suspension in 75 uL of Buffer RLT (Qiagen, Germantown, MD 20874) by Quintiles/Expression Analysis (Durham, NC) using a custom isolation procedure. Total RNA from each plate well was transferred to a preamplification plate. Fluidigm's 96.96 Dynamic ArrayTM (Fluidigm, Amsterdam, the Netherlands) technology was used for gene expression analyses by quantitative reverse transcription polymerase chain reaction (qRT-PCR, performed by Quintiles/Expression Analysis, Durham, NC)89. Standard TaqManTM Assays (Applied Biosystems/ThermoFisher Scientific, Foster City, CA) were used to assess the expression of 93 genes selected based on their selectivity and sensitivity to important hepatic receptors known to be modulated by environmental chemicals; importance in human hepatocyte functionality; and hepatotoxicity. […]

SMILES | outcome | AC50
Oc1cc(Cl)c(Cl)cc1Cl | inactive | 
COc1ccccc1N | inactive | 
CC(C)O.CC(C)O.OCCN(CCO)CCO.OCCN(CCO)CCO.[Ti] | inactive | 
CCCCCCCCCCCCc1cccc(S(=O)(=O)O)c1 | inactive | 
Clc1cccc(Cl)c1Cl | inactive | 
O=C(N[C@H]1CN2CCC1CC2)c1ccc2c(c1)OCCO2 | inactive | 
OCCN(CCO)CCO | inactive | 
N#Cc1cccnc1 | inactive | 
Oc1c(Cl)cc(Cl)cc1Cl | inactive | 
CC(C)(C)c1ccccc1O | inactive | 
Cc1cc(C)cc(C)c1 | inactive | 
O=C(O)C1(c2ccc3c(c2)OC[C@H](Cc2ccc(-c4ccccc4)cc2)[C@H]3O)CCCC1 |  | 82.4 µM (active)
Clc1cccc(Cl)c1 | inactive | 
CN(C)C(=S)S | inactive | 
